Where “and” joins values, the source holds several entries; their conditions need not be identical. Equal values may be shown once. Hit rate of the full screen: of about 5,500 compounds, about 2,000 (36%) were called active. Inconclusive results (about 18%) are left out. Rule as the data show it: active = normalized growth mostly below about 0.91 (no sharp cut-off); inconclusive = no clear call, values can overlap the other calls; inactive = mostly above about 0.92. The list shows a part of the results.
Experiment: chemical genetic growth profiling, strain panel (AID 1159580);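 also: tested at 20 µM; growth read once vehicle control cultures reached saturation at 30 °C; 1 = growth at the plate median or of vehicle wells; lower values mean less growth of the strain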
Conditions: S. cerevisiae deletion strains, growth OD

Measured: normalized growth

CCC(Cc1c(I)cc(I)c(N)c1I)C(=O)O (stereo not given)
active: locus YAL026C, strain drs2, stronger effect = lower value 0.889 | locus YBR009C, strain hhf1, stronger effect = lower value 0.861 | locus YCL011C, strain gbp2, stronger effect = lower value 0.905 | locus YCL069W, strain vba3, stronger effect = lower value 0.907 | locus YDR137W, strain rgp1, stronger effect = lower value 0.71 | locus YDR392W, strain spt3, stronger effect = lower value 0.711 | locus YHR079C, strain IRE1, stronger effect = lower value 0.135 | locus YJL164C, strain tpk1, stronger effect = lower value 0.903 | locus YJR066W, strain TOR1, stronger effect = lower value 0.0664
inactive: locus YAL013W, strain DEP1, stronger effect = lower value 0.979 | locus YAL021C, strain ccr4, stronger effect = lower value 0.934 | locus YAL030W, strain snc1, stronger effect = lower value 0.945 | locus YBL061C, strain skt5, stronger effect = lower value 0.955 | locus YBR021W, strain FUR4, stronger effect = lower value 1.03 | locus YBR023C, strain chs3, stronger effect = lower value 0.935 | locus YBR171W, strain sec66, stronger effect = lower value 0.921 | locus YBR229C, strain ROT2, stronger effect = lower value 0.989 | locus YBR231C, strain swc5, stronger effect = lower value 0.977 | locus YBR279W, strain paf1, stronger effect = lower value 0.945 | locus YCL016C, strain dcc1, stronger effect = lower value 0.934 | locus YCL029C, strain bik1, stronger effect = lower value 0.997 | locus YCR088W, strain abp1, stronger effect = lower value 0.935 | locus YDL005C, strain med2, stronger effect = lower value 0.95 | locus YDL035C, strain GPR1, stronger effect = lower value 1 | locus YDL040C, strain nat1, stronger effect = lower value 0.96 | locus YDL074C, strain BRE1, stronger effect = lower value 1.01 | locus YDL101C, strain DUN1, stronger effect = lower value 1.01 | locus YDL134C, strain PPH21, stronger effect = lower value 1.01 | locus YDL192W, strain arf1, stronger effect = lower value 0.997 | locus YDR001C, strain nth1, stronger effect = lower value 0.927 | locus YDR069C, strain doa4, stronger effect = lower value 0.951 | locus YDR101C, strain arx1, stronger effect = lower value 1 | locus YDR150W, strain NUM1, stronger effect = lower value 1.01 | locus YDR159W, strain sac3, stronger effect = lower value 0.895 | locus YDR162C, strain NBP2, stronger effect = lower value 0.982 | locus YDR195W, strain ref2 0.992 | locus YDR297W, strain sur2, stronger effect = lower value 0.954 | locus YDR318W, strain mcm21, stronger effect = lower value 1 | locus YDR334W, strain swr1, stronger effect = lower value 0.942 | locus YDR335W, strain msn5, stronger effect = lower value 0.947 | locus YDR388W, stronger effect = lower value 0.996 | locus YDR502C, strain sam2, stronger effect = lower value 0.991 | locus YEL003W, strain gim4, stronger effect = lower value 0.934 | locus YEL037C, strain rad23, stronger effect = lower value 0.947 | locus YEL061C, strain CIN8 (second series), stronger effect = lower value 0.942 | locus YEL061C, strain CIN8, stronger effect = lower value 0.994 | locus YER015W, strain faa2, stronger effect = lower value 0.977 | locus YER016W, strain bim1, stronger effect = lower value 0.927 | locus YER110C, stronger effect = lower value 1 | locus YER111C, strain swi4, stronger effect = lower value 0.925 | locus YER155C, strain BEM2 (second series), stronger effect = lower value 0.94 | locus YER155C, strain BEM2, stronger effect = lower value 1 | locus YER167W, strain BCK2, stronger effect = lower value 0.998 | locus YFR010W, strain ubp6, stronger effect = lower value 0.985 | locus YGL078C, strain dbp3, stronger effect = lower value 0.997 | locus YGL086W, strain mad1, stronger effect = lower value 0.986 | locus YGL167C, strain pmr1, stronger effect = lower value 0.928 | locus YGL173C, strain kem1, stronger effect = lower value 0.936 | locus YGL227W, strain vid30, stronger effect = lower value 0.949 | locus YGL240W, strain doc1, stronger effect = lower value 0.99 | locus YGL248W, strain PDE1, stronger effect = lower value 1 | locus YGL253W, strain hxk2, stronger effect = lower value 0.921 | locus YGR078C, strain PAC10, stronger effect = lower value 1.01 | locus YGR135W, strain pre9, stronger effect = lower value 1 | locus YGR229C, strain SMI1, stronger effect = lower value 1.02 | locus YGR252W, strain gcn5, stronger effect = lower value 1.04 | locus YHR013C, strain ard1, stronger effect = lower value 0.852 | locus YHR027C, strain rpn1, stronger effect = lower value 0.927 | locus YHR079C, strain IRE1 (second series), stronger effect = lower value 1 | locus YHR094C, strain hxt1, stronger effect = lower value 1 | locus YHR129C, strain ARP1, stronger effect = lower value 0.957 | locus YHR142W, strain chs7, stronger effect = lower value 0.912 | locus YHR200W, strain rpn10, stronger effect = lower value 1 | locus YIL066C, strain RNR3, stronger effect = lower value 1 | locus YIL073C, strain SPO22, stronger effect = lower value 1.04 | locus YIL125W, strain kgd1, stronger effect = lower value 0.992 | locus YIR030C, strain dcg1, stronger effect = lower value 0.996 | locus YJL092W, strain hpr5, stronger effect = lower value 0.942 | locus YJL095W, strain BCK1 (second series), stronger effect = lower value 0.959 | locus YJL115W, strain asf1, stronger effect = lower value 0.954 | locus YJL129C, strain trk1, stronger effect = lower value 0.931 | locus YJL134W, strain LCB3, stronger effect = lower value 1 | locus YJL154C, strain vps35, stronger effect = lower value 0.935 | locus YJL166W, strain qcr8, stronger effect = lower value 0.949 | locus YJL168C, strain set2, stronger effect = lower value 0.999 | locus YJL187C, strain SWE1 (second series), stronger effect = lower value 1.01 | locus YJR043C, strain POL32, stronger effect = lower value 1.03 | locus YJR075W, strain HOC1, stronger effect = lower value 1.02
1 (inactive) and 0.148 (active): locus YHR030C, strain SLT2, stronger effect = lower value
0.993 (inactive) and 0.112 (active): locus YJL095W, strain BCK1, stronger effect = lower value
